From PubChem BioAssay
Rows were chosen to be rich in hits. Some 2.8% of all compounds tested hit in one or more screens of this group.
PAFAH2 inh: inhibitors of human PAFAH2; Q99487; recombinant PAFAH2, FP-rhodamine activity probe, fluorescence polarization; inhibition, % at 3.39 µM; hit rate 0.99% among 340,000;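 active means inhibition above the mean over all tested compounds plus 3 SD, cut at about 30% in these data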;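 further: inhibitors block probe labeling of enzyme so polarization drops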
pPAFAH FP inh: inhibitors of human plasma PAF acetylhydrolase (pPAFAH); inhibition, % at 3.39 µM; Q13093; AID 463082; hit rate 1.5% among 330,000; recombinant pPAFAH, FP-rhodamine probe fluorescence polarization;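 active means inhibition above the mean inhibition across the screen plus 3 SD, cut at about 25% in these data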;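 further: inhibitors block binding of the rhodamine activity-based probe so polarization drops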
PAFAH1B2 inh: blocks human PAF acetylhydrolase 1b catalytic subunit 2 | inhibition, % at 3.39 µM | hit rate 1.2% among 340,000 | P68402 | recombinant PAFAH1B2, FP-rhodamine activity probe, fluorescence polarization;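 active means inhibition above the mean of all tested compounds plus 3 SD, cut at about 24% in these data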
PAFAH1B3 inh: blocks human PAF acetylhydrolase 1B catalytic subunit 3; Q15102; recombinant PAFAH1B3, FP-rhodamine probe, fluorescence polarization; inhibition, % at 3.39 µM; hit rate 0.28% among 340,000;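 active means inhibition above the screen-wide average of all tested compounds plus 3 SD, cut at about 25% in these data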
PME-1 inh: blocks human protein phosphatase methylesterase 1 | recombinant PME-1, FP-Rh probe fluorescence polarization | inhibition, % at 5.9 µM | hit rate 0.53% among 320,000 | AID 2130;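 active means inhibition above the campaign mean of all compounds plus 3 SD, cut at about 26% in these data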;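 further: competitive labeling of PME-1 active site by serine hydrolase directed probe; inhibitors block probe labeling so polarization falls and inhibition rises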
Target sequence (Q9Y570 whole entry, looked up): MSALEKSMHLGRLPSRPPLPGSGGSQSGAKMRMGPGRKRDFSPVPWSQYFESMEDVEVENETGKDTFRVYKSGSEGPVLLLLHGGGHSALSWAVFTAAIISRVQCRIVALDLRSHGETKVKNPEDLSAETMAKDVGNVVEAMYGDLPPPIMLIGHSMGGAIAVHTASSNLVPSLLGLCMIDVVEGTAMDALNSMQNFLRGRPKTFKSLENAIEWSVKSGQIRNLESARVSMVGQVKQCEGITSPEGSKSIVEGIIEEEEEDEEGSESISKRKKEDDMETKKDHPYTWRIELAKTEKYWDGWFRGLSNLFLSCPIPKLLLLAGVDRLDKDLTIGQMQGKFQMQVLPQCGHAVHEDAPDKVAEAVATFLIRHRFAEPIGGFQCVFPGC
Fam108B inh: Fam108B inhibition, counter-screen for RBBP9 inhibitors; recombinant Fam108B, FP-Rh probe fluorescence polarization; hit rate 0.33% among 300,000; inhibition, % at 9.51 µM;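 active means inhibition above the screen mean inhibition plus 3 SD, computed separately per campaign, cut at about 18% in these data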;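 further: inhibitors lower polarization as less probe binds the enzyme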
PAFAH2 confirm: confirmation of human PAFAH2 inhibitors; inhibition, % at 3.39 µM; recombinant PAFAH2, FP-rhodamine activity probe, fluorescence polarization; hit rate 65% among 2,300; shares compounds with PAFAH2 inh;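 active means mean inhibition over three repeats above a set limit taken from the earlier primary screen, cut at about 30% in these data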;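 further: inhibitor blocks binding of rhodamine activity probe so polarization falls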
A number is an active result.

`O=C1OC(c2ccc3c(c2)OCO3)N(C(=O)c2ccc(Cl)c(Cl)c2)c2ccccc21` (centres undefined) gave PAFAH2 inh 48, pPAFAH FP inh inactive, PAFAH1B2 inh inactive, PAFAH1B3 inh inactive, PME-1 inh inactive, Fam108B inh inactive and PAFAH2 confirm 47.
For COc1ccc(CCNC(=O)CNC(=O)c2ccccc2Br)cc1OC the results were PAFAH2 inh inactive, pPAFAH FP inh inactive, PAFAH1B2 inh inactive, PAFAH1B3 inh inactive, PME-1 inh inactive and Fam108B inh inactive.
For COc1ccc(S(=O)(=O)Nc2cccc3c2O[C@H](CN(C)C(=O)NC2CCCCC2)[C@@H](C)CN([C@H](C)CO)C3=O)cc1 the results were PAFAH2 inh inactive, pPAFAH FP inh inactive, PAFAH1B2 inh inactive and PAFAH1B3 inh inactive.
For CC1CCC(NC(=O)COC(=O)C2CC3CCCC(C2)C3=O)CC1 (centres undefined) the results were PAFAH2 inh 62, pPAFAH FP inh inactive, PAFAH1B2 inh inactive, PAFAH1B3 inh inactive, PME-1 inh inactive, Fam108B inh inactive and PAFAH2 confirm 48.
For Cc1ccc(NC(=O)COC(=O)c2ccc3c(c2)OCO3)cc1S(=O)(=O)N1CCCCC1 the results were PAFAH2 inh 69.0, pPAFAH FP inh inactive, PAFAH1B2 inh inactive, PAFAH1B3 inh inactive, PME-1 inh inactive, Fam108B inh inactive and PAFAH2 confirm 63.0.
Screening CCC1CN(S(=O)(=O)c2ccc3c(c2)NC(=O)CC(=O)N3)c2cc(Cl)ccc2O1 (centres undefined) returned PAFAH2 inh 45.1, pPAFAH FP inh inactive, PAFAH1B2 inh inactive, PAFAH1B3 inh inactive, PME-1 inh inactive, Fam108B inh inactive and PAFAH2 confirm inactive.
Screening COc1cc(NC(=O)c2cccc3c2C(=O)N(C2CCCCC2)C3)cc(OC)c1OC returned PAFAH2 inh inactive, pPAFAH FP inh inactive, PAFAH1B2 inh inactive, PAFAH1B3 inh inactive, PME-1 inh inactive and Fam108B inh inactive.
Screening O=C(c1cc(-c2ccc(Cl)cc2Cl)on1)N1CCCC1 returned PAFAH2 inh 30.5, pPAFAH FP inh inactive, PAFAH1B2 inh inactive, PAFAH1B3 inh inactive, PME-1 inh inactive, Fam108B inh inactive and PAFAH2 confirm inactive.
`COc1ccc(C2CC(c3ccccc3)=NN2c2ccc(C(N)=O)cc2)cc1` (centres undefined) gave PAFAH2 inh inactive, pPAFAH FP inh inactive, PAFAH1B2 inh inactive, PAFAH1B3 inh inactive, PME-1 inh inactive and Fam108B inh inactive.
CCOc1cc(C(=O)OCC(=O)NC(C)c2ccccc2)ccc1OCC(=O)N1CCOCC1 (centres undefined) was read as PAFAH2 inh 92, pPAFAH FP inh inactive, PAFAH1B2 inh inactive, PAFAH1B3 inh inactive, PME-1 inh inactive, Fam108B inh inactive and PAFAH2 confirm 71.
CCOCCOC(=O)NCCCCCCNC(=O)OCCOCC was read as PAFAH2 inh 60.1, pPAFAH FP inh inactive, PAFAH1B2 inh inactive, PAFAH1B3 inh inactive, PME-1 inh inactive, Fam108B inh inactive and PAFAH2 confirm 47.1.
Screening COc1ccc(CN2C(=O)c3ccccc3C2=O)cc1C(=O)OCC(=O)NC1CCCCC1 returned PAFAH2 inh 51.5, pPAFAH FP inh inactive, PAFAH1B2 inh inactive, PAFAH1B3 inh inactive, PME-1 inh inactive, Fam108B inh inactive and PAFAH2 confirm 45.2.
C/C=C/C(=O)OCC(=O)Nc1cccc(F)c1 was read as PAFAH2 inh 78.0, pPAFAH FP inh inactive, PAFAH1B2 inh inactive, PAFAH1B3 inh inactive, PME-1 inh inactive, Fam108B inh inactive and PAFAH2 confirm 64.9.
CN(C)S(=O)(=O)c1cccc(C(=O)Nc2cc(S(=O)(=O)N3CCOCC3)ccc2O)c1 was read as PAFAH2 inh 49.6, PAFAH1B2 inh inactive, PAFAH1B3 inh inactive and PAFAH2 confirm 49.5.
For COCCNC(=O)/C(C#N)=C/c1c(N2CCN(C)CC2)nc2ccccn2c1=O the results were PAFAH2 inh inactive, pPAFAH FP inh inactive, PAFAH1B2 inh inactive, PAFAH1B3 inh inactive, PME-1 inh inactive and Fam108B inh inactive.
For CSc1ccc(CN(C)C(=O)c2cccc(S(=O)(=O)N3CCN(Cc4ccccc4)CC3)c2)cc1 the results were PAFAH2 inh inactive, pPAFAH FP inh inactive, PAFAH1B2 inh inactive, PAFAH1B3 inh inactive, PME-1 inh inactive and Fam108B inh inactive.
Clc1ccccc1Cc1noc(CN2CCN(Cc3ccccn3)CC2)n1 was read as PAFAH2 inh 32.6, pPAFAH FP inh inactive, PAFAH1B2 inh inactive, PAFAH1B3 inh inactive, PME-1 inh inactive, Fam108B inh inactive and PAFAH2 confirm inactive.
COc1cc(OC)c(C(=O)OCC(=O)NC2CCCCCCC2)cc1OC was read as PAFAH2 inh 74.7, pPAFAH FP inh inactive, PAFAH1B2 inh inactive, PAFAH1B3 inh inactive and PAFAH2 confirm 82.6.
